Shown are actives, neighbours in structure and some others; about 9% of the full set was active somewhere.
JMJD2A Tudor inh – JMJD2A Tudor domain (human) inhibition; O75164; AlphaScreen JMJD2A-Tudor / H3K4me3 peptide binding; Potency, µM (highest dose often 114 µM), for inactives: at the highest dose activity change, negative = inhibition, usual class: inhibitors; 390,000 tested, 4.4% active; AID 504339; further: on the % scale 0 is the no-effect control and ±100 the full control effect; nearly all actives have a fitted effect of over 50% in size
PLK1 PBD inh – PLK1 (human) polo-box domain binding inhibition. P53350. Plk1 PBD binding of FITC phosphopeptide, fluorescence polarization. Potency, µM, for the others: max response, negative = inhibition, most hits filed as inhibitors. 360,000 tested, 2.8% active. AID 720504; further: series mostly up to about 57 µM; on the % scale 0 is the no-effect control and ±100 the full control effect; nearly all actives have a fitted effect of over 65% in size
ALOX12 inh – ALOX12 (human) lipoxygenase inhibition; P18054; purified 12hLO, xylenol orange hydroperoxide absorbance; Potency, µM (highest dose often 108 µM), inactives show at the highest dose activity change, negative = inhibition, actives largely listed as inhibitors; 580,000 tested, 1.1% active; further: on the % scale 0 is the no-effect control and ±100 the full control effect
Target sequence (P18054 whole entry, looked up): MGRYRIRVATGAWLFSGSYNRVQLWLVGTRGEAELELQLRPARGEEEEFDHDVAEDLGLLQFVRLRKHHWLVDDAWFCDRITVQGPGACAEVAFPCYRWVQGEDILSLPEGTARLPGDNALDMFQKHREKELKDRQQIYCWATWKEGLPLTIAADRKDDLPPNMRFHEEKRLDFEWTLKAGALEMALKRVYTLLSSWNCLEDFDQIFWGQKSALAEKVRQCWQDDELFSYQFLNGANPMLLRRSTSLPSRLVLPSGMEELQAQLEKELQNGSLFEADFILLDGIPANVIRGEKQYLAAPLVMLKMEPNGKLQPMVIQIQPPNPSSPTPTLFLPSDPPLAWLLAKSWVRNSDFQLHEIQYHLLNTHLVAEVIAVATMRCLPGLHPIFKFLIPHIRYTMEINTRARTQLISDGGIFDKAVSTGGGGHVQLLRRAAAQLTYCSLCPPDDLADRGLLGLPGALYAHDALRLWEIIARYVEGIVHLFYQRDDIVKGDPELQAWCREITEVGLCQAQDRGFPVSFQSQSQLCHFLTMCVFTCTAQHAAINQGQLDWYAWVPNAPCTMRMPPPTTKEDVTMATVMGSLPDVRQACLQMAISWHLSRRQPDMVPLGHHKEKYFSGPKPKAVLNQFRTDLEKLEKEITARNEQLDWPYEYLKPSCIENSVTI
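Purified human 12hLO at 150 nM in 25 mM Hepes, 0.01% Triton X-100, pH 7.0, preincubated 15 min at room temperature with compound. Reaction started with 40 uM arachidonic acid, 30 min at room temperature. Hydroperoxide measured by Fe-xylenol orange, 573/405 nm absorbance ratio.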
BAZ2B inh – BAZ2B (human) inhibition; Q9UIF8; AlphaScreen BAZ2B-H3K14Ac peptide displacement; Potency, µM (series often up to 114 µM), inactives show top-dose activity change, negative = inhibition, hits mostly inhibitors; 360,000 tested, 4.4% active; AID 504333; further: on the % scale 0 is the no-effect control and ±100 the full control effect; nearly all actives have a fitted effect of over 60% in size
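AlphaScreen luminescence quantifies BAZ2B engagement of H3K14Ac peptide; the protein and biotinylated peptide are both at 50 nM final, buffer PBS pH 7.4 with 0.01% Tween-20, all steps at room temperature.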
HP1b binding inh – blocks HP1-beta chromodomain binding to methylated histone tails; AlphaScreen HP1-beta / biotin-H3K9me3 peptide binding; P83916; AID 540317; Potency, µM (highest dose often 114 µM), inactives show top-dose activity change, negative = inhibition, actives largely listed as inhibitors; 390,000 tested, 0.56% active; further: nearly all actives have a fitted effect of over 70% in size
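Compound inhibition of the preformed complex between 50 nM HP1-beta and 50 nM biotinylated H3K9me3 peptide was read by AlphaScreen. Buffer was PBS pH 7.4 with 0.01% Tween-20. Incubations ran 30 min at room temperature, with 10 ug/mL donor/acceptor beads.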
G9a inh – G9a (human) methyltransferase inhibition | G9a H3K9 monomethylation, AlphaScreen, 2 h | Potency, µM (top dose mostly 102 µM), for inactives: at the highest dose activity, negative = inhibition, usual class: inhibitors | 350,000 tested, 8.8% active; further: on the % scale 0 is the no-effect control and ±100 the full control effect; nearly all actives have a fitted effect of over 75% in size
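G9a (20 nM) preincubated 15 min RT with compounds, then 500 nM biotinylated H3K9 peptide and 20 uM SAM added; 2 h RT reaction. Monomethyl-H3K9 product detected by AlphaScreen with anti-H3K9me1 antibody, streptavidin donor and anti-rabbit IgG acceptor beads.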
An asterisk follows results filed as active; i = inactive; u = inconclusive; x = not tested or not shown; [ ] = dose if it differs, or a comment. The call rests on the fitted dose curve; in most records, active means well fitted curve in the direction sought with a large enough effect; inconclusive means small, poorly fitted or top-dose-only effect, or another doubt; inactive means no such curve, though single readings can be large; an effect the other way counts as inactive or inconclusive. Potency means the concentration at half of the fitted maximal effect.

SMILES	JMJD2A Tudor inh	PLK1 PBD inh	ALOX12 inh	BAZ2B inh	HP1b binding inh	G9a inh
O=C(NNC(=O)c1ccccc1F)c1ccc(-c2ccccc2Cl)o1	x	-7%	10%	x	x	x
COC(=O)Nc1ccc(S(=O)(=O)N2CCCC(C(=O)Nc3cccc4c3OCCO4)C2)cc1 (configuration not stated)	-13%	2%	-30%	-5%	7%	11%[59 µM]
CCOc1ccc(C(F)(F)F)cc1NC(=O)c1ccc(OC)c([N+](=O)[O-])c1	-10%	-2%	-33%	-2%	12%	-10%
CCOC(=O)C1=C(CC)OC(N)=C(C#N)C1c1ccc(OC)cc1OC (configuration not stated)	-18%	-2%	-7%	-4%	33%	-12%[59 µM]
CC(C(=O)Nc1ccccc1)C(=O)Nc1ccccc1	-17%	-4%	0%	13%	34%	-5%[0.501 µM]
CCOC(=O)c1ccc(NC(=O)C2Cc3ccccc3CN2S(=O)(=O)c2ccc(Cl)cc2)cc1 (configuration not stated)	0%	x	-18%	2%	39%	8%[59 µM]
NNC(=O)c1nnsc1-c1csnn1	79µM*	-7%	-35%	x	22%	x
COc1ccccc1N1CCN([C@H]2[C@@H]3OC[C@@H](O3)[C@@H](NCc3ccc4c(c3)OCO4)[C@@H]2O)CC1	x	x	57%	x	x	x
CC(C)(C)C(=O)OCC1CCC[N+]2(C)CCCCC12 (configuration not stated)	x	x	28µM*	x	x	x
CCCCSc1nnc2c(n1)OC(c1ccc(Br)s1)N(C(C)=O)c1ccccc1-2 (configuration not stated)	u	x	-24%	u	16%	10µM*
COCCCN1C(=O)C(=O)/C(=C(/O)c2ccc(S(=O)(=O)N3CCCCC3)cc2)C1c1cccc(OC)c1 (configuration not stated)	4%	5%	u	-24%	37%	45µM*
O=C(CCNS(=O)(=O)c1ccc(Cl)cc1)OCC(=O)c1ccc[nH]1	-5%	-4%	10%	-9%	15%	-3%
O=C(/C=C/c1ccc(-c2ccc(Cl)cc2Cl)o1)c1ccc(Br)cc1	x	x	8.9µM*	x	x	x
Cc1[nH]n(-c2ccc(Br)cc2)c(=O)c1C=Nc1ccc(S(=O)(=O)Nc2nccs2)cc1	u	u	1%	u	19%	25%
CCOc1ccc(N(CC(=O)NCc2cccc(OC)c2)S(=O)(=O)c2c(C)noc2C)cc1	-4%	-10%	-1%	7%	23%	-10%[59 µM]
O=C(Nc1nc(-c2ccccc2)c(-c2ccccc2)o1)c1ccc(F)cc1	-35%[11.4 µM]	3µM*	-22%	-37%	u	-1%
CC1CCCCN1CC(=O)Nc1ccc(Oc2ccccc2)cc1 (configuration not stated)	-9%	-12%	-31%	1%	49%	-6%
CO/N=C/C(=N\Nc1ccccc1)C(=O)c1ccccc1	-22%[11.4 µM]	24µM*	-7%	6%	-7%	-18%
Cc1ccc(C(=O)Nc2nnc(-c3ccco3)o2)cc1	u	-10%	u	50µM*	24%	8%[59 µM]
CN1CCN(Cc2nc3ccccc3c(=O)n2Cc2nc(-c3ccc([N+](=O)[O-])cc3)cs2)CC1	20µM*	30µM*	45µM*	-39%	u	22µM*
CCN1CCN(c2ccc3cc(S(=O)(=O)N4CCOCC4)ccc3n2)CC1	x	x	1.8µM*	x	x	x
COc1ccccc1N(C)c1cc2c(c3c1ccn3C)C1CCC2C1 (configuration not stated)	x	-2%	40µM*	x	x	x
CC(C)Oc1cccc(C(=O)C2CCCN(C(=O)CCc3cnn(C)c3)C2)c1 (configuration not stated)	-13%	-2%	112%	0%	33%	90%
CC(C)(C)C(=O)NC(=S)Nc1ccccn1	-5%	0%	-20%	-10%	-1%	-49%
O=C(Nc1ccc(Nc2ccncc2)cc1)c1ccc(Nc2ccnc3ccc([N+](=O)[O-])cc23)cc1[N+](=O)[O-]	u	-6%	u	-18%	-37%	50µM*
SMILES	JMJD2A Tudor inh	PLK1 PBD inh	ALOX12 inh	BAZ2B inh	HP1b binding inh	G9a inh
COC(=O)COc1ccc(/C=N/NC(=O)c2ccc(N(Cc3ccccc3)S(C)(=O)=O)cc2)cc1	-7%	-7%	12%	-5%	5%	9%
Clc1ccc(C[n+]2cc(-c3ccccc3)n3c2CCCCC3)c(Cl)c1	-4%	-4%	4%	-16%	35%	27%[12.7 µM]
COc1cccc(/C=C2/SC(=S)N(CC(=O)Nc3nnc(C)s3)C2=O)c1	-18%	1%	3%	-6%	35%	-6%
CC1Cc2cc(-c3csc(NC(=O)CCl)n3)ccc2N1C(=O)C1CC1 (configuration not stated)	7%	-3%	26%	x	15%[57 µM]	x
O=C1NC2(CCCCC2)C(=O)N1CCS(=O)(=O)Oc1ccccc1	-12%	-6%	0%	0%	61%	15%
COc1cccc(C2c3[nH]c4ccccc4c3CCN2CCCn2cccn2)c1 (configuration not stated)	-24%	3%	-10%	u	10%	u
COc1ccc(CCNC(=O)CNCCc2ccc(F)cc2)cc1	22µM*	-17%	0%	79µM*	-19%	-18%
CN(Cc1ccc(-c2ccccc2)cc1)Cc1cccc2ccccc12	x	x	48%	x	x	x
Cc1nc(N2CCN(Cc3ccc4c(c3)OCO4)CC2)nc2c1C(=O)CC(c1ccco1)C2 (configuration not stated)	u	-3%	-11%	u	-9%	40µM*
Clc1ccc(CN2CCc3nc(Nc4ccc5c(c4)OCCO5)ncc3C2)cc1	28µM*	x	u	18µM*	-22%	-29%[12.7 µM]
COc1cc2c(cc1OC)C1(NCC2)C(=O)Nc2ccccc21 (configuration not stated)	-8%	-5%	-15%	-1%	9%	-4%[59 µM]
Oc1ccc(-c2cccc(-c3ccc(O)cc3)n2)cc1	-15%	-14%	-21%	-28%	6%	-5%[59 µM]
O=C(c1cc(-c2ccccc2)on1)N1CCCc2ccccc21	21%	-5%	5%	-10%	74%	x
CCOC(=O)N1CCN(C(=O)Nc2sc3nc4n(c(=O)c3c2C)CCC(C)CC4)CC1 (configuration not stated)	-29%	-17%	-28%	-35%	9%	32µM*
CCOC(=O)CC(NS(=O)(=O)c1ccc2[nH]cc(C(=O)O)c(=O)c2c1)c1ccc(OCC)c(OC)c1 (configuration not stated)	22µM*	u	-14%	28µM*	50µM*	10µM*
O=[N+]([O-])c1ccc(/C=[N+](\[O-])[C@@H]2CCCC[C@@H]2/[N+]([O-])=C/c2ccc([N+](=O)[O-])o2)o1	-35%	-6%	u	2.5µM*	-10%	50µM*
CN1CCN(c2ccc(Cl)cc2NC(=O)c2ccc([N+](=O)[O-])cc2)CC1	-23%	4%	-26%	-7%	14%	5%[12.7 µM]
CCOC(=O)c1c(C)oc2ccc(OCc3cc(C(=O)OC)oc3C)cc12	-10%[11.4 µM]	27µM*	26%	21%	24%	21%[59 µM]
CC(Sc1nc2ccccc2s1)C(=O)Nc1ccc2c(c1)OCO2 (configuration not stated)	8%	-5%	x	-10%	35%	1.8µM*
C=C1C[C@@]23CC[C@H]4[C@@](C)(CCC[C@@]4(C)C(=O)O)[C@@H]2CC[C@]1(O)C3	x	x	14%	x	x	u

Bioassay records (PubChem BioAssay)
